Results as given in PubChem BioAssay (EPA / NIEHS).
Records with an inconclusive call do not appear. Active and inactive are the calls of the source. The calls were made as follows, unless noted: active = hit-call score of the fitted dose curve at least 0.9, where 1 is the maximum; inactive = score below 0.9.

Tests used:
[1] = ATG_PXRE_CIS: Attagene CIS-FACTORIAL HepG2 Assay for human Pregnane X Receptor Element (PXRE) (AID 2282957); conditions: HepG2 Attagene CIS-FACTORIAL PXRE reporter, mRNA; actives raise or lower the signal
How it was run: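 HepG2 cells transiently transfected with cis-element-driven multiplexed reporter units; after 24 h chemical exposure, reporter mRNA measured by RT-PCR, 6-FAM labelling, HpaI digestion and capillary electrophoresis. Bidirectional fitting relative to DMSO.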

[2] = ATG_PPRE_CIS: Attagene CIS-FACTORIAL HepG2 Assay for human Peroxisome Proliferator-activated Response Element (PPRE) (AID 2282958); conditions: HepG2 PPRE cis-element reporter, Attagene transcription factor profiling; actives raise or lower the signal
How it was run: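 PPRE activity in HepG2: transient cis-reporter transfection, 24 h compound incubation, reporter mRNA by RT-PCR and CE fluorescence; gain/loss fitted against DMSO.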

[3] = ATG_RORE_CIS: Attagene CIS-FACTORIAL HepG2 Assay for human RAR-related Orphan Receptor Element (RORE) (AID 2282959); conditions: HepG2 Attagene cis-factorial RORE reporter, mRNA; actives raise or lower the signal
How it was run: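 A 24-hour exposure of transfected HepG2 hepatoma cells precedes RNA isolation and reporter RT-PCR. Labeled products are digested with HpaI and resolved by capillary electrophoresis, with gain or loss of signal scored relative to DMSO.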

[4] = ATG_Sox_CIS: Attagene CIS-FACTORIAL HepG2 Assay for human SRY-box transcription factor (SOX) (AID 2282960); conditions: HepG2 Attagene cis-factorial SOX reporter, mRNA; actives raise or lower the signal
How it was run: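 HepG2, cis reporter units, 24 h exposure. Reporter mRNA: RT-PCR → FAM labelling → HpaI → CE fluorescence. Bidirectional fit vs DMSO.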

[5] = molecular target: Transcription factor Sp1 (Homo sapiens) (UniProt P08047); test: ATG_Sp1_CIS: Attagene CIS-FACTORIAL HepG2 Assay for human Specificity Protein 1 (Sp1) (AID 2282961); conditions: HepG2 Sp1 cis-reporter transcription, actives raise or lower the signal
How it was run: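 Liver-derived HepG2 cells, cis-element reporter library, 24 h treatment; RNA isolated, cDNA amplified with reporter-specific primers, FAM-labeled fragments sized on capillary analyzer. DMSO baseline, bidirectional curve fit.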

[6] = ATG_SREBP_CIS: Attagene CIS-FACTORIAL HepG2 Assay for human Sterol Regulatory Element Binding (SREBP) (AID 2282962); conditions: HepG2 Attagene cis-factorial SREBP reporter, mRNA; actives raise or lower the signal
How it was run: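 mRNA induction of transfected cis-promoter reporters in HepG2 cells, 24 h post-dose. Detection: RT-PCR with 6-FAM-labelled products, HpaI digest, capillary electrophoresis. DMSO served as negative control and baseline.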

[7] = molecular target: Signal transducer and activator of transcription 3 (Homo sapiens) (UniProt P40763); test: ATG_STAT3_CIS: Attagene CIS-FACTORIAL HepG2 Assay for human Signal Transducer and Activator of Transcription 3 (STAT3) (AID 2282963); conditions: HepG2, Attagene cis-factorial STAT3 reporter transcription; actives raise or lower the signal
How it was run: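 Values derive from bidirectional fits relative to DMSO of reporter mRNA levels, measured by RT-PCR with capillary electrophoresis, in HepG2 cells carrying transiently transfected cis-regulated reporter units and exposed 24 h.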

[8] = ATG_TA_CIS: Attagene CIS-FACTORIAL HepG2 Assay for human TA Basal Promoter (AID 2282964); conditions: HepG2 Attagene CIS-factorial TA basal promoter reporter; actives raise or lower the signal
How it was run: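 HepG2 cells transiently transfected with multiple reporter units under cis promoter elements, reporting endogenous transcription factor activity; this endpoint tracks the TA basal promoter as background control. Reporter mRNA after 24 h dosing measured by RT-PCR/capillary electrophoresis; bidirectional fits versus DMSO.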

[9] = ATG_TCF_b_cat_CIS: Attagene CIS-FACTORIAL HepG2 Assay for human T-Cell-Factor with beta-catenin (TCF/b-cat) (AID 2282965); conditions: HepG2 TCF/beta-catenin cis-reporter transcription, actives raise or lower the signal
How it was run: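 Cells of the HepG2 line carry transiently transfected reporter units whose promoters respond to endogenous factors. Twenty-four hours post-dosing, reporter mRNA induction is measured by fluorescent RT-PCR and capillary electrophoresis, with DMSO as baseline.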

[10] = ATG_TAL_CIS: Attagene CIS-FACTORIAL HepG2 Assay for human TAL Basal Promoter (AID 2282966); conditions: HepG2 Attagene cis-factorial TAL promoter reporter; actives raise or lower the signal;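 also: background control endpoint measuring basal TAL promoter reporter mRNA not a specific factor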
How it was run: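 HepG2 cells transiently transfected with multiplexed cis-promoter reporter units, dosed 24 h. Reporter mRNA quantified by RT-PCR, 6-FAM labelling, HpaI digestion and capillary electrophoresis; TAL basal promoter serves as background control, fitted bidirectionally versus DMSO.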

[11] = ATG_VDRE_CIS: Attagene CIS-FACTORIAL HepG2 Assay for human Vitamin D Receptor Element (VDRE) (AID 2282968); conditions: HepG2 VDRE cis-reporter transcription, actives raise or lower the signal
How it was run: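 Cell-based multiplexed reporter format in human liver HepG2 cells, 24 h post-dose. Fluorescence from capillary electrophoresis of reporter cDNA gives the signal, with DMSO as negative control and baseline.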

[12] = molecular target: X-box-binding protein 1 (Homo sapiens) (UniProt P17861); test: ATG_Xbp1_CIS: Attagene CIS-FACTORIAL HepG2 Assay for human X-box Binding Protein 1 (XBP1) (AID 2282972); conditions: HepG2 XBP1 cis-element reporter, Attagene multiplex; actives raise or lower the signal
How it was run: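 Fluorescence-labelled cDNA fragments from reporter transcripts, separated by capillary electrophoresis, give the signal. Source: HepG2 cells transfected with promoter-driven reporter units, harvested 24 h post-dose. DMSO served as reference for bidirectional curve fitting.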

[13] = molecular target: Steroid hormone receptor ERR1 (Homo sapiens) (UniProt P11474); test: ATG_ERRa_TRANS: Attagene TRANS-FACTORIAL HepG2 Assay for human Estrogen-Related Receptor alpha (ERRa) (AID 2282971; active = hit-call score of the fitted dose curve at least 0.9, where 1 is the maximum); conditions: HepG2 Attagene TRANS reporter, ERRa transactivation
How it was run: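 HepG2 cells transiently transfected with GAL4-UAS reporter units and chimeric NR-Gal4 constructs; after 24 hour compound incubation, reporter mRNA quantified by RT-PCR, fluorescent labelling and capillary electrophoresis, gain of signal versus DMSO.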

[14] = ATG_M_19_TRANS: Attagene TRANS-FACTORIAL HepG2 Assay for M19 Transcription Factor (Internal Marker) (AID 2282974; active = hit-call score of the fitted dose curve at least 0.9, where 1 is the maximum); conditions: HepG2 Attagene TRANS-FACTORIAL M19 internal marker reporter
How it was run: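 Transfected HepG2 (GAL4-UAS MRTUs), 24 h compound, TriZol RNA, DNase-treated RT, reporter PCR, FAM label, HpaI digest, CE fluorescence; gain vs DMSO.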

[15] = ATG_TGFb_CIS: Attagene CIS-FACTORIAL HepG2 Assay for human Transforming Growth Factor (TGF) (AID 2282967); conditions: HepG2 Attagene CIS TGFb reporter, mRNA transcription; actives raise or lower the signal
How it was run: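 HepG2 cells transiently transfected with cis-promoter-driven multiple reporter units measure endogenous TF activity; reporter mRNA quantified at 24 h by RT-PCR, FAM labeling, HpaI digestion and capillary electrophoresis. Bidirectional fit vs DMSO.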

[16] = ATG_GAL4_TRANS: Attagene TRANS-FACTORIAL HepG2 Assay for GAL4 (Internal Marker) (AID 2282976; active = hit-call score of the fitted dose curve at least 0.9, where 1 is the maximum); conditions: HepG2 Attagene TRANS GAL4 internal marker reporter
How it was run: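 Background-control readout: GAL4-UAS reporter transcript in transiently transfected HepG2 cells after 24 h compound exposure. Measured by RT-PCR, 6-FAM primer extension, HpaI digest and capillary electrophoresis; gain-of-signal fit versus DMSO.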

[17] = molecular target: Estrogen receptor (Homo sapiens) (UniProt P03372); test: ATG_ERa_TRANS: Attagene TRANS-FACTORIAL HepG2 Assay for human Estrogen Receptor alpha (ERa) (AID 2282970; active = hit-call score of the fitted dose curve at least 0.9, where 1 is the maximum); conditions: HepG2 Attagene TRANS ERa GAL4 reporter, mRNA
How it was run: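 HepG2 cells transiently transfected with multiplexed GAL4-UAS reporter units read out chimeric NR-Gal4 activity. After 24 h compound exposure, reporter mRNA was quantified by RT-PCR, 6-FAM labeling, HpaI digestion and capillary electrophoresis, relative to DMSO.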

[18] = molecular target: Nuclear receptor subfamily 1 group I member 3 (Homo sapiens) (UniProt Q14994); test: ATG_CAR_TRANS: Attagene TRANS-FACTORIAL HepG2 Assay for human Constitutive Androstane Receptor (CAR) (AID 2282969; active = hit-call score of the fitted dose curve at least 0.9, where 1 is the maximum;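 also: activators raise reporter mRNA above DMSO so AC50 marks induction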); conditions: HepG2 Attagene TRANS-FACTORIAL CAR reporter
How it was run: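 HepG2 cells transiently transfected with GAL4-UAS reporter units; TRANS format reads activity of exogenous chimeric NR-Gal4 protein. After 24 h dosing, reporter mRNA quantified by RT-PCR, 6-FAM labelling and capillary electrophoresis; gain of signal fitted against DMSO.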

Measured: AC50

Sequence of Signal transducer and activator of transcription 3 (Homo sapiens) (P40763 whole entry, looked up): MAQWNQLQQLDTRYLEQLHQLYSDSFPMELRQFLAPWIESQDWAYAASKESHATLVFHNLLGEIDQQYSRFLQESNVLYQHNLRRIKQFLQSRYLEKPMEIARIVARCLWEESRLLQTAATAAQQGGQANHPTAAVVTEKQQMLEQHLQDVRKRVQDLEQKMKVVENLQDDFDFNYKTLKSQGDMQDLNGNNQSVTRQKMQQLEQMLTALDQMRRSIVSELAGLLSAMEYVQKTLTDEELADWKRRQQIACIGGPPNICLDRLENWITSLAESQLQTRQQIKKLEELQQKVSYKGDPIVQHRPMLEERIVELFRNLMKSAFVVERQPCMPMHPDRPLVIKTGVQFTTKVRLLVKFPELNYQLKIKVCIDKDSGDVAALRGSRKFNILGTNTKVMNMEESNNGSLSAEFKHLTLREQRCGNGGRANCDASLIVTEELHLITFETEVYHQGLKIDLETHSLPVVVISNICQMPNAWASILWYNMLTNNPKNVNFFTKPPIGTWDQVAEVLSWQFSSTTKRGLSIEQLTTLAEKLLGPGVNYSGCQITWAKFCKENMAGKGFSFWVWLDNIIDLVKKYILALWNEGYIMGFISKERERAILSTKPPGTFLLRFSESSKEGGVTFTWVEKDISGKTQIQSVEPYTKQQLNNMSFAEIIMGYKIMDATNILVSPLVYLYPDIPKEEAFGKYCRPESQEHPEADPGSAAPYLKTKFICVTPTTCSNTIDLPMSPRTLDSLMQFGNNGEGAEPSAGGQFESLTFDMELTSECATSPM
Sequence of Transcription factor Sp1 (Homo sapiens) (P08047 whole entry, looked up, the tested form may be a part): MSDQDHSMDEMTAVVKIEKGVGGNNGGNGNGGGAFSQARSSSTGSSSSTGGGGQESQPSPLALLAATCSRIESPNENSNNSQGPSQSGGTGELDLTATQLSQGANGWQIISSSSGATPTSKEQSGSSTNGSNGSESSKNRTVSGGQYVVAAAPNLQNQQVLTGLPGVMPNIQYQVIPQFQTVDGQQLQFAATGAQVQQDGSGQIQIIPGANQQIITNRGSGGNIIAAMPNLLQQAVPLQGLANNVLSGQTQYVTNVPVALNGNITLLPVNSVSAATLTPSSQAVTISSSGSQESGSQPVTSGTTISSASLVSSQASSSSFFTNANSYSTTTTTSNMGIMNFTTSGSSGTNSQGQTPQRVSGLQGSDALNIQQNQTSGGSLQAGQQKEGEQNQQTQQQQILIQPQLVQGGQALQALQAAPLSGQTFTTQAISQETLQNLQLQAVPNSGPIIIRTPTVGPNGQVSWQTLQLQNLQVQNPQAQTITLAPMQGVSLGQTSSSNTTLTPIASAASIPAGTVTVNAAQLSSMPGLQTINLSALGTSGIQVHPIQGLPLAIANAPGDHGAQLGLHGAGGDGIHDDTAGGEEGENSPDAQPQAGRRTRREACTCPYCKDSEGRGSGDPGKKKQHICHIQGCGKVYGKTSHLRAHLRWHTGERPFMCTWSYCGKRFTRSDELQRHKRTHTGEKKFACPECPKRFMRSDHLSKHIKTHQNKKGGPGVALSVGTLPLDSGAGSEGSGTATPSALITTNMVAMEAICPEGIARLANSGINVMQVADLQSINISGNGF
Sequence of Estrogen receptor (Homo sapiens) (P03372 whole entry, looked up, the tested form may be a part): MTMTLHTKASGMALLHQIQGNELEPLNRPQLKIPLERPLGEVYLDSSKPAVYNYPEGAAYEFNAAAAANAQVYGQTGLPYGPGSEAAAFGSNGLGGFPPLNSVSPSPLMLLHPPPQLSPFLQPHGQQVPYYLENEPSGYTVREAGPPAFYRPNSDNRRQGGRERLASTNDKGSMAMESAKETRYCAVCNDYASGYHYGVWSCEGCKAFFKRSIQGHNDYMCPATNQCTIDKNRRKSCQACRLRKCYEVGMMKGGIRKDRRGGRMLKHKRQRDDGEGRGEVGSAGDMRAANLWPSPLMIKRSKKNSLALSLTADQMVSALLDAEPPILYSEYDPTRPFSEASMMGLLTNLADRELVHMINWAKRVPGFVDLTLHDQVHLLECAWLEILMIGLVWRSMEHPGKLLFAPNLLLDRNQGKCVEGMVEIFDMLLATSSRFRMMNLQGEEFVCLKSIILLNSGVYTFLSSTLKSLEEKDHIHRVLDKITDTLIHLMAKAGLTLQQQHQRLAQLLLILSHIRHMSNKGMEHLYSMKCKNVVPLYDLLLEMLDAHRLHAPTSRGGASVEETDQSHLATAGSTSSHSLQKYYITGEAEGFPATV
Sequence of X-box-binding protein 1 (Homo sapiens) (P17861 whole entry, looked up, the tested form may be a part): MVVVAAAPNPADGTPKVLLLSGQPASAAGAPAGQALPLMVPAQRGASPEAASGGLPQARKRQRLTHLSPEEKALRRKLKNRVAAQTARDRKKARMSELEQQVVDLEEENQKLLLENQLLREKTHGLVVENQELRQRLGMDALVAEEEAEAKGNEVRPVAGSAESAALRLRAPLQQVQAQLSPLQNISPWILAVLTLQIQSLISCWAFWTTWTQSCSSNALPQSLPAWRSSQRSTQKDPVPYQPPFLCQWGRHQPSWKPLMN
Sequence of Nuclear receptor subfamily 1 group I member 3 (Homo sapiens) (Q14994 whole entry, looked up, the tested form may be a part): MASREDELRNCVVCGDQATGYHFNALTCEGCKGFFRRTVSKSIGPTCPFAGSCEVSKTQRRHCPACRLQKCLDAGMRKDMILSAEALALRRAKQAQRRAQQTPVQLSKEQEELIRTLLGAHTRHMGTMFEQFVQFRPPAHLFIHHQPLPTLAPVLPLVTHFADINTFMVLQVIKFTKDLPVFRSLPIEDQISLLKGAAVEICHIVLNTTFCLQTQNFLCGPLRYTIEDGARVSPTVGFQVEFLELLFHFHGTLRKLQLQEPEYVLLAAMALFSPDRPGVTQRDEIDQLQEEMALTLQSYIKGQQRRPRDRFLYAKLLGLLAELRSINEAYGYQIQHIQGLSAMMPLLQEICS
Sequence of Steroid hormone receptor ERR1 (Homo sapiens) (P11474 whole entry, looked up, the tested form may be a part): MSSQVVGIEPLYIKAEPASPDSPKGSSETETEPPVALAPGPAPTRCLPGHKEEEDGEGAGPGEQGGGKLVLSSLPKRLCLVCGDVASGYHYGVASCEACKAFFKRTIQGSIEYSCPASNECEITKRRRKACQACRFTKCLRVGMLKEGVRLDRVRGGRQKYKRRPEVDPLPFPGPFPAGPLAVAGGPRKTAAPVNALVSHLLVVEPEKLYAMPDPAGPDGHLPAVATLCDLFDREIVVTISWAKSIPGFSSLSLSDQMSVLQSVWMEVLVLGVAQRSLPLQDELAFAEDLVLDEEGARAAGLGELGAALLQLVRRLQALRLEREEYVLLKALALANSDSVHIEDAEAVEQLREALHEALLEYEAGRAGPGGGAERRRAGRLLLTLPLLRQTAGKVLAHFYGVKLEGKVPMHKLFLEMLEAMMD

CC1(C)C(=O)N(Br)C(=O)N1Br
not listed: [13] | [14] | [15] | [16] | [17] | [18]
inactive: all other assays above

CCCN(C1CCN(C(=O)C2CCNCC2)CC1)[C@@H]1CCc2ccc(OC)cc2C1
active: [1] 100 µM | [5] 177 µM | [9] 113 µM | [12] 153 µM
not listed: [15] | [16] | [17] | [18]
inactive: all other assays above

CC(C)CCCCCCOC(=O)c1ccc(C(=O)OCCCCCCC(C)C)c(C(=O)OCCCCCCC(C)C)c1
not listed: [13] | [14] | [17] | [18]
inactive: all other assays above

Cn1c(=O)cc(Oc2ccc(F)cc2F)c2cnc(NCC(C)(C)O)nc21
active: [9] 56.9 µM
not listed: [13] | [16] | [18]
inactive: all other assays above

Cn1cnc([N+](=O)[O-])c1Sc1ncnc2nc[nH]c12
active: [17] 46.1 µM
not listed: [11] | [13] | [14] | [15] | [16]
inactive: all other assays above

Cc1c(-c2cccnc2)c2ccccc2n1CCCCC(=O)O
active: [2] 5.71 µM
not listed: [13] | [15] | [16] | [17]
inactive: all other assays above

Fc1ccccc1[C@@H](F)COC1CCC(Nc2ncnc3[nH]ncc23)CC1 (stereo not given in full)
inactive: [4] | [7] | [9] | [10] | [12] | [14]
active: [1] 25.4 µM | [2] 4.79 µM | [3] 26.1 µM | [5] 168 µM | [6] 4.65 µM | [8] 4.57 µM | [11] 26 µM

COc1ccc(/C=C/S(=O)(=O)NC(=O)c2ccc(C)cc2Cl)cc1
not listed: [13] | [16] | [17] | [18]
inactive: all other assays above

CCn1nc(Cc2ccccc2)cc1C1CCN(C[C@H]2C[C@H](N(C)[C@@H](C(=O)O)C(C)C)C[C@@H]2c2cccc(F)c2)CC1
active: [6] 26.9 µM | [9] 100 µM
not listed: [13] | [18]
inactive: all other assays above
